DT40 TDP1 no CPT – qHTS for Inhibitors of human tyrosyl-DNA phosphodiesterase 1 (TDP1): qHTS in cells in absence of CPT. DT40 Tdp1-/- hTDP1 cells, no CPT, ATP luminescence, 48 h. Potency, µM (doses to about 46.2 µM), hits mostly inhibitors. 420,000 tested, 15% active. AID 686978, 2013; note: nearly all actives have a fitted effect of over 55% in size
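Camptothecin absent (DMSO only). Human TDP1-complemented DT40 knockout cells, 400 cells/well, 37 °C for minimum 48 hr; ATP measured via CellTiter-Glo, 30 min dark incubation, luminescence.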
HepG2 tox – counter-screen for TGF-b inhibitors: cytotoxicity in HepG2 cells; Potency, µM (top dose mostly 46.1 µM), actives largely listed as cytotoxic; AID 588856; HepG2 CAGA-GFP viability, ATP luminescence, 18 h; 410,000 tested, 0.76% active
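HepG2 CAGA-GFP cells (1000/well, DMEM with 1% FBS) received compound, then TGF-beta at 500 pg/mL final, and were incubated 18 hours at 37 degrees C. Viability was read by CellTiter-Glo luminescence. Media-only wells were set as complete cell-killing and DMSO as no toxicity.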
TGFb inhibitor – TGF-b pathway inhibition. AID 588855. HepG2 CAGA-GFP TGF-b/SMAD3 reporter, GFP fluorescence, 18 h; TGF-beta stimulated, 500 pg/mL final. Potency, µM (series often up to 46.1 µM), usual class: inhibitors. 410,000 tested, 1.2% active; note: nearly all actives have a fitted effect of over 65% in size
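Inhibition was scored as loss of TGF-beta-induced (500 pg/mL final, 18 hours, 37 degrees C) GFP in HEPG2 cells carrying a CAGA-GFP reporter, in DMEM with 1% FBS. Well GFP was summed per cell; Activity was normalised to unstimulated and stimulated DMSO wells, then concentration-response fitting.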
ATXN2 expr inh – reduces ATXN2 reporter expression in HEK-293 cells. HEK-293 ATXN2-luciferase reporter, luminescence, 24 h. Potency, µM (doses to about 57 µM), usual class: inhibitors. 360,000 tested, 0.72% active. AID 1745845; note: nearly all actives have a fitted effect of over 55% in size
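ATXN2-luciferase reporter cells (luciferase flanked by upstream and downstream ATXN2 gene portions) were treated 24 h at 37 °C with compounds at up to 57 uM. SteadyGlo luminescence gave expression; GF-AFC fluorescence gave viability.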
TDP1 cell CPT – DT40-hTDP1 cell growth loss with CPT. chicken DT40 Tdp1-/-;hTDP1 cells + 20 nM CPT, ATP luminescence, 48 h. Potency, µM (series often up to 46.2 µM), actives largely listed as inhibitors. 420,000 tested, 12% active; note: nearly all actives have a fitted effect of over 55% in size
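Cell growth measured by CellTiter-Glo luminescence after a minimum 48 h, 37 C compound exposure with 20 nM CPT in Tdp1-knockout DT40 cells stably expressing hTDP1, seeded 400/well; qHTS titration format.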
S2 tox – reduces viability in counter-screen for ATXN expression inhibitors; 400,000 tested, 0.49% active; AID 651635; S2 cells (HEK-293 line with an ATXN2-luciferase reporter) viability, CellTiter-Fluor protease fluorescence, 24 h; Potency, µM (series often up to 56.7 µM), hits mostly cytotoxic; note: nearly all actives have a fitted effect of over 40% in size
Hits are given with their value. An excerpt weighted towards active compounds, which were near 17% of everything screened. Calls come from the whole dose curve; as a rule, active = well fitted curve in the direction sought with a large enough effect; inconclusive = small, poorly fitted or top-dose-only effect, or another doubt; inactive = no such curve, though single readings can be large; an effect the other way counts as inactive or inconclusive.

Screening Cc1cccc(C)c1NC(=O)Cn1c(=O)n(Cc2ccc(C(=O)NCc3ccco3)cc2)c(=O)c2sccc21 returned DT40 TDP1 no CPT 23.1µM, HepG2 tox inactive, TGFb inhibitor inconclusive, ATXN2 expr inh inconclusive, TDP1 cell CPT 20.6µM and S2 tox inconclusive.
Screening c1ccc2sc(SSc3nc4ccccc4s3)nc2c1 returned DT40 TDP1 no CPT inactive, ATXN2 expr inh inactive, TDP1 cell CPT inactive and S2 tox inactive.
CC(=O)c1c(C)[nH]c(C(=O)Nc2nc(-c3ccc(Cl)cc3)cs2)c1C was read as DT40 TDP1 no CPT inconclusive, HepG2 tox inactive, TGFb inhibitor inactive, ATXN2 expr inh inconclusive, TDP1 cell CPT 20.6µM and S2 tox inactive.
CC(NC(=O)c1ccc2c(c1)sc1nc(-c3ccccc3)cn12)C12CC3CC(CC(C3)C1)C2 (centres undefined) was read as DT40 TDP1 no CPT inactive, HepG2 tox inactive, TGFb inhibitor inactive and TDP1 cell CPT inactive.
`CCC(=O)N1CCc2cc(S(=O)(=O)CCC(=O)Nc3ccc(OC(F)(F)F)cc3)ccc21` gave DT40 TDP1 no CPT 23µM, HepG2 tox inactive, TGFb inhibitor 11µM, ATXN2 expr inh inactive, TDP1 cell CPT 23µM and S2 tox inactive.
`CCc1ccc(N2CC(c3nnc(NC(=O)c4ccco4)s3)CC2=O)cc1` (centres undefined) gave DT40 TDP1 no CPT inactive, HepG2 tox inactive, TGFb inhibitor inactive, ATXN2 expr inh inactive, TDP1 cell CPT inactive and S2 tox inactive.
Screening Cc1cccc(C)c1Nc1ncccc1C(=O)O returned DT40 TDP1 no CPT inactive and TDP1 cell CPT inactive.
Screening CCOc1ccc(CCN2C(=O)C(=O)N([C@@H](Cc3ccccc3)CN3CCC[C@H]3CN3C(=O)C(=O)NC[C@@H]3Cc3ccccc3)C[C@@H]2Cc2ccccc2)cc1 returned DT40 TDP1 no CPT 23.1µM, ATXN2 expr inh inconclusive, TDP1 cell CPT inconclusive and S2 tox 28.2µM.
CC(C)CC(N)c1csc(Nc2cnccn2)n1 (centres undefined) was read as DT40 TDP1 no CPT 9.2µM, HepG2 tox inactive, TGFb inhibitor inconclusive, ATXN2 expr inh inactive, TDP1 cell CPT 13µM and S2 tox inconclusive.
Screening CC(C)Sc1nc2ccc(N3C(=O)C4CCCCC4C3=O)cc2s1 (centres undefined) returned DT40 TDP1 no CPT inconclusive, HepG2 tox inactive, TGFb inhibitor inactive, ATXN2 expr inh inactive, TDP1 cell CPT inactive and S2 tox inactive.
Fc1ccc(Nc2ncnc3ccc(-c4ccoc4)cc23)cc1 was read as DT40 TDP1 no CPT inconclusive and TDP1 cell CPT 15µM.
Screening C=C1CCc2c([nH]c3ccc(OCC(C)C)cc23)C1=O returned DT40 TDP1 no CPT 0.92µM, HepG2 tox 2.5µM, TGFb inhibitor 5µM, ATXN2 expr inh inconclusive, TDP1 cell CPT 0.82µM and S2 tox inconclusive.
`COCC(=O)N(C)C[C@H]1N[C@@](C)(C(=O)OC)[C@H]2C(=O)N(C)C(=O)[C@@H]12` gave DT40 TDP1 no CPT inactive, HepG2 tox inactive, TGFb inhibitor inactive, ATXN2 expr inh inactive, TDP1 cell CPT inactive and S2 tox inactive.
CCOC(=O)c1ccc(N2C(=O)c3n[nH]c(-c4cccs4)c3C2c2cccc(O)c2)cc1 (centres undefined) was read as DT40 TDP1 no CPT 21µM, HepG2 tox inactive, TGFb inhibitor 11µM, ATXN2 expr inh inconclusive, TDP1 cell CPT 16µM and S2 tox 28µM.
Screening CNC[C@H](CC1CCCCC1)NC[C@H](CO)NCC1(c2ccccc2)CC1 returned DT40 TDP1 no CPT 21µM, HepG2 tox inactive, TGFb inhibitor inconclusive, ATXN2 expr inh inconclusive, TDP1 cell CPT inconclusive and S2 tox inactive.
For Cc1ccc2nc(C3CCCCC3)c(Cc3cccc(F)c3)n2c1 the results were DT40 TDP1 no CPT inconclusive, HepG2 tox inactive, TGFb inhibitor inconclusive, ATXN2 expr inh inconclusive, TDP1 cell CPT inconclusive and S2 tox inconclusive.
`COc1cccc(CNC(=O)CSc2nc3ccc(C)cc3[nH]2)c1` gave DT40 TDP1 no CPT inactive, HepG2 tox inactive, TGFb inhibitor inactive, ATXN2 expr inh inactive, TDP1 cell CPT inconclusive and S2 tox inactive.
`CN(C)CCCn1c(SCC(=O)Nc2nccs2)nnc1-c1ccncc1` gave DT40 TDP1 no CPT inactive, HepG2 tox inactive, TGFb inhibitor inactive, ATXN2 expr inh inactive, TDP1 cell CPT inactive and S2 tox inactive.
CS/C(=N\S(=O)(=O)c1cccs1)Nc1ccc(Cl)cc1 was read as DT40 TDP1 no CPT inconclusive, HepG2 tox inactive, TGFb inhibitor inconclusive, ATXN2 expr inh inactive, TDP1 cell CPT inactive and S2 tox inactive.
`O=[N+]([O-])/C(C=Nc1ccccc1O)=C\Nc1ccccc1O` gave DT40 TDP1 no CPT 16.4µM, HepG2 tox inactive, TGFb inhibitor inconclusive, TDP1 cell CPT 8.2µM and S2 tox inactive.
For Cc1ccc(NC(=O)c2cc(N3CCOCC3)nc3ccccc23)cc1 the results were DT40 TDP1 no CPT inconclusive, HepG2 tox inactive, TGFb inhibitor inactive, ATXN2 expr inh inactive, TDP1 cell CPT 23µM and S2 tox inactive.
For CN1CCN(c2ccc(Nc3ccnc4cc(Cl)ccc34)cc2)CC1 the results were DT40 TDP1 no CPT 5.8µM, HepG2 tox inactive, TGFb inhibitor inactive, ATXN2 expr inh 3.5µM, TDP1 cell CPT 4.6µM and S2 tox inconclusive.
`C/C(=N\NC(=S)NCCc1ccccc1)c1ccc(C#N)cc1` gave DT40 TDP1 no CPT 13µM, HepG2 tox inactive, TGFb inhibitor inactive, ATXN2 expr inh inactive, TDP1 cell CPT inconclusive and S2 tox inactive.
Cc1ccc(NC(=O)C2CCN(S(=O)(=O)c3c(C)noc3C)CC2)cc1 was read as DT40 TDP1 no CPT inactive, HepG2 tox inactive, TGFb inhibitor inactive, ATXN2 expr inh inactive, TDP1 cell CPT inactive and S2 tox inactive.
`CC(CCc1ccccc1)NC(=O)Cn1ncc2c3ccccc3n(Cc3ccccc3)c2c1=O` (centres undefined) gave DT40 TDP1 no CPT inconclusive, HepG2 tox inactive, TGFb inhibitor inactive, ATXN2 expr inh inactive, TDP1 cell CPT inconclusive and S2 tox inactive.
`O=[N+]([O-])c1cc(Cl)cc(/C=N/Nc2nc3ccccc3s2)c1O` gave DT40 TDP1 no CPT 0.92µM, HepG2 tox inactive, TGFb inhibitor inactive, ATXN2 expr inh inconclusive, TDP1 cell CPT 0.33µM and S2 tox inconclusive.

Assay outcomes as filed in PubChem BioAssay.
